Test results: PubChem BioAssay (NCATS)
Records with an inconclusive call do not appear. Where a call stands in place of a potency, no number is given. Calls of active or inactive are those of the source. Calls come from the whole dose curve; as a rule, active = well fitted cell-killing curve with a large enough effect; inconclusive = small, poorly fitted or top-dose-only effect, or effect the other way; inactive = flat fitted curve, though single readings scatter.

Test system: Tov-21-G
Assay: Primary qHTS to identify gynecologic anti-cancer compounds using libraries of approved drugs and bioactive compounds (AID 1345084); note: nearly all actives have a fitted effect of over 55% in size
Details: Gynecologic cancer cell panel viability, ATPlite luminescence, 48 h; series mostly up to 57.5 µM
Method in brief: (§1)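 Luminescence from the ATPlite ATP-monitoring reagent indicates viable cell number; lower signal means cytotoxicity. Cells received compound 16 h after seeding and were exposed for 48 h across five concentrations.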
Potency is the fitted concentration of half-maximal effect.

Structure (SMILES)	Potency
CC(=O)CC(c1ccc([N+](=O)[O-])cc1)c1c(O)c2ccccc2oc1=O (stereo not given)	inactive
CC(C)(C)NC(=O)[C@@H]1CN(Cc2cccnc2)CCN1C[C@@H](O)C[C@@H](Cc1ccccc1)C(=O)N[C@H]1c2ccccc2C[C@H]1O	inactive
COc1cc(/C=C/C(=O)O[C@H]2CC[C@]34C[C@]35CC[C@]3(C)[C@@H]([C@H](C)CCC=C(C)C)CC[C@@]3(C)[C@@H]5CC[C@H]4C2(C)C)ccc1O	inactive
Cc1cc2c(cc1CC(=O)c1sccc1S(=O)(=O)Nc1onc(C)c1Cl)OCO2	inactive
O=C(CCN1CCC(c2ccccc2)C1)c1ccc2c(c1)OCCO2 (stereo not given)	inactive
COc1cccc(CCc2ccccc2OCC(CN(C)C)OC(=O)CCC(=O)O)c1 (stereo not given)	inactive
O=c1ccc2ccccc2o1	inactive
O=c1[nH]c(=O)n([C@H]2CCCO2)cc1F	inactive
C=C1C(=C/C=C2\CCC[C@]3(C)[C@@H]([C@H](C)/C=C/[C@@H](O)C4CC4)CC[C@@H]23)C[C@@H](O)C[C@@H]1O	inactive
O=C(OCCOCCO)c1ccccc1Nc1cccc(C(F)(F)F)c1	inactive
CCOC(=O)/C=C(C)/C=C/C=C(C)/C=C/c1c(C)cc(OC)c(C)c1C	inactive
CCCCCCCCCCCCCCNCCO	inactive
COc1cc(-c2ccc(=O)[nH]n2)ccc1OC(F)F	inactive
CN1CCCC(CC2c3ccccc3Sc3ccccc32)C1 (stereo not given)	inactive
COc1cc2c(cc1OC)[C@@H]1CC(=O)[C@@H](CC(C)C)CN1CC2	inactive
N[C@H](Cc1c[nH]c2ccccc12)C(=O)O	inactive
OC[C@H]1O[C@H](O[C@]2(CCl)O[C@H](CCl)[C@@H](O)[C@@H]2O)[C@H](O)[C@@H](O)[C@H]1Cl	inactive
O=C(Nc1ccc(Oc2ccc(Cl)cc2)c(Cl)c1)c1cc(I)cc(I)c1O	inactive

Structure (SMILES)	Potency
COc1ccc(/C=C/C(=O)c2ccc(OC)cc2OC)cc1	inactive
c1ccc(CNCCNCc2ccccc2)cc1	inactive
CC(=O)N/N=C/c1ccc([N+](=O)[O-])o1	inactive
NC(=O)C(=O)N/N=C/c1ccc([N+](=O)[O-])o1	inactive
Cc1nc2n(c(=O)c1CCN1CCC(c3noc4cc(F)ccc34)CC1)CCC[C@H]2O	inactive
Clc1ccc2c(c1)CCc1cccnc1C2=C1CCNCC1	inactive
Nc1ccn([C@@H]2O[C@H](CO)[C@@H](O)C2(F)F)c(=O)n1	inactive
CC1=C(C(=O)OC(C)C)C(c2cccc([N+](=O)[O-])c2)C(C(=O)OC2CN(C(c3ccccc3)c3ccccc3)C2)=C(N)N1 (stereo not given)	inactive
Cc1c(C)n(Cc2ccccc2)c2ccc(C(=O)OCCN(C)C)cc12	inactive
COC(=O)C1=C(C)NC(C)=C(C(=O)O[C@@H]2CCCN(Cc3ccccc3)C2)[C@@H]1c1cccc([N+](=O)[O-])c1	inactive
O=C(Nc1ccc(Cl)c(Cl)c1)C1CC1	inactive
c1ccc(-c2ccc(C(c3ccccc3)n3ccnc3)cc2)cc1 (stereo not given)	inactive
C/C=C(/C(=C/C)c1ccc(O)cc1)c1ccc(O)cc1	inactive
CC(=O)c1ccc2c(c1)N(CCCN1CCC(CCO)CC1)c1ccccc1S2	inactive
CNC(=O)CN(CCN(CCN(CC(=O)[O-])CC(=O)NC)CC(=O)[O-])CC(=O)[O-].O.[Gd+3]	inactive
CCCOC(C(=O)OC1CCN(C)CC1)(c1ccccc1)c1ccccc1	inactive
CC(=O)OCC(=O)[C@@]1(O)[C@H](C)C[C@H]2[C@@H]3CCC4=CC(=O)C=C[C@]4(C)[C@@]3(F)[C@@H](O)C[C@@]21C	inactive

Test system: Tov112D
Assay: as above
Details: Gynecologic cancer cell panel viability, ATPlite luminescence, 48 h; series mostly up to 57.5 µM
Method in brief: as §1

Structure (SMILES)	Potency
CC(=O)CC(c1ccc([N+](=O)[O-])cc1)c1c(O)c2ccccc2oc1=O (stereo not given)	inactive
CC(C)(C)NC(=O)[C@@H]1CN(Cc2cccnc2)CCN1C[C@@H](O)C[C@@H](Cc1ccccc1)C(=O)N[C@H]1c2ccccc2C[C@H]1O	inactive
COc1cc(/C=C/C(=O)O[C@H]2CC[C@]34C[C@]35CC[C@]3(C)[C@@H]([C@H](C)CCC=C(C)C)CC[C@@]3(C)[C@@H]5CC[C@H]4C2(C)C)ccc1O	inactive
Cc1cc2c(cc1CC(=O)c1sccc1S(=O)(=O)Nc1onc(C)c1Cl)OCO2	inactive
O=C(CCN1CCC(c2ccccc2)C1)c1ccc2c(c1)OCCO2 (stereo not given)	inactive
COc1cccc(CCc2ccccc2OCC(CN(C)C)OC(=O)CCC(=O)O)c1 (stereo not given)	inactive
O=c1ccc2ccccc2o1	inactive
O=c1[nH]c(=O)n([C@H]2CCCO2)cc1F	inactive
C=C1C(=C/C=C2\CCC[C@]3(C)[C@@H]([C@H](C)/C=C/[C@@H](O)C4CC4)CC[C@@H]23)C[C@@H](O)C[C@@H]1O	inactive
O=C(OCCOCCO)c1ccccc1Nc1cccc(C(F)(F)F)c1	inactive
CCOC(=O)/C=C(C)/C=C/C=C(C)/C=C/c1c(C)cc(OC)c(C)c1C	inactive
CCCCCCCCCCCCCCNCCO	inactive
COc1cc(-c2ccc(=O)[nH]n2)ccc1OC(F)F	inactive
CN1CCCC(CC2c3ccccc3Sc3ccccc32)C1 (stereo not given)	inactive
COc1cc2c(cc1OC)[C@@H]1CC(=O)[C@@H](CC(C)C)CN1CC2	inactive
N[C@H](Cc1c[nH]c2ccccc12)C(=O)O	inactive
OC[C@H]1O[C@H](O[C@]2(CCl)O[C@H](CCl)[C@@H](O)[C@@H]2O)[C@H](O)[C@@H](O)[C@H]1Cl	inactive
O=C(Nc1ccc(Oc2ccc(Cl)cc2)c(Cl)c1)c1cc(I)cc(I)c1O	inactive

Structure (SMILES)	Potency
COc1ccc(/C=C/C(=O)c2ccc(OC)cc2OC)cc1	inactive
c1ccc(CNCCNCc2ccccc2)cc1	inactive
CC(=O)N/N=C/c1ccc([N+](=O)[O-])o1	inactive
NC(=O)C(=O)N/N=C/c1ccc([N+](=O)[O-])o1	inactive
Cc1nc2n(c(=O)c1CCN1CCC(c3noc4cc(F)ccc34)CC1)CCC[C@H]2O	inactive
Clc1ccc2c(c1)CCc1cccnc1C2=C1CCNCC1	inactive
Nc1ccn([C@@H]2O[C@H](CO)[C@@H](O)C2(F)F)c(=O)n1	178 nM (active)
CC1=C(C(=O)OC(C)C)C(c2cccc([N+](=O)[O-])c2)C(C(=O)OC2CN(C(c3ccccc3)c3ccccc3)C2)=C(N)N1 (stereo not given)	inactive
Cc1c(C)n(Cc2ccccc2)c2ccc(C(=O)OCCN(C)C)cc12	inactive
COC(=O)C1=C(C)NC(C)=C(C(=O)O[C@@H]2CCCN(Cc3ccccc3)C2)[C@@H]1c1cccc([N+](=O)[O-])c1	inactive
O=C(Nc1ccc(Cl)c(Cl)c1)C1CC1	inactive
c1ccc(-c2ccc(C(c3ccccc3)n3ccnc3)cc2)cc1 (stereo not given)	inactive
C/C=C(/C(=C/C)c1ccc(O)cc1)c1ccc(O)cc1	inactive
CC(=O)c1ccc2c(c1)N(CCCN1CCC(CCO)CC1)c1ccccc1S2	inactive
CNC(=O)CN(CCN(CCN(CC(=O)[O-])CC(=O)NC)CC(=O)[O-])CC(=O)[O-].O.[Gd+3]	inactive
CCCOC(C(=O)OC1CCN(C)CC1)(c1ccccc1)c1ccccc1	inactive
CC(=O)OCC(=O)[C@@]1(O)[C@H](C)C[C@H]2[C@@H]3CCC4=CC(=O)C=C[C@]4(C)[C@@]3(F)[C@@H](O)C[C@@]21C	inactive
